High-throughput results from PubChem BioAssay.
An excerpt weighted towards active compounds, which were near 0.45% of everything screened.
TexasRed fluor = alters Texas Red total fluorescence, flagging assay interference | TRb/SRC2 Texas Red total fluorescence interference | Potency, µM (doses to about 106 µM), for the others: top-dose fluorescence change, negative = quenching | hit rate 0.29% among 280,000; active means well fitted curve in either direction with a large enough effect; inconclusive means small, poorly fitted or top-dose-only effect; further: potency means the concentration at half of the fitted maximal effect; on the % scale 0 is the no-effect control and ±100 the full control effect
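Human TRβ ligand-binding domain (0.6 uM) and Texas Red SRC2 peptide (20 nM) in Tris buffer with 1 uM T3 and 5% DMSO were incubated with pinned compound for 5 hr at ambient temperature. Total fluorescence was computed as S + 2P (555/632 nm).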
a7 integrin act = integrin-mediated muscular dystrophy alleviation activation; alpha7betagal myoblasts, beta-gal FDG fluorescence, 48 h; hit rate 0.064% among 350,000; Potency, µM (series often up to 38.3 µM), inactives show top-dose activation, most hits filed as activators;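 further: potency means the concentration at half of the fitted maximal effect; 100% = response of the positive control SU9516; nearly all actives have a fitted effect of over 60% in size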
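alpha7betagal+/- myoblasts (passage 13, 250/well) treated 48 h at 37C with compounds at 1:260 dilution of DMSO stock. Lysed, then beta-galactosidase activity read as FDG fluorescence (ex 480/em 540) after 30 min, with pre-read for autofluorescence.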
TRb-SRC2 inh = TRbeta-SRC2 interaction inhibition; P10828; TRbeta-SRC2 peptide binding, fluorescence polarization; receptor liganded with 1 µM T3; hit rate 0.065% among 280,000; AID 1469; Potency, µM (titrated, usually from 106 µM), without a hit: at the highest dose activity change, negative = inhibition, usual class: inhibitors;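 further: potency means the concentration at half of the fitted maximal effect; plate controls were bound peptide for no effect and peptide without receptor for full effect; nearly all actives have a fitted effect of over 50% in size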
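Assay buffer: 20 mM Tris-HCl, 100 mM NaCl, 10% glycerol, 1 mM EDTA, 0.01% NP-40, 1 mM DTT, 1 uM T3, 5% DMSO; TRb LBD 0.6 uM, Texas Red SRC2 20 nM; FP after 5 hr.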
CBFb RUNX1 block = inhibitors of human CBF-beta and RUNX1 interaction | Q01196+Q13951 | AlphaScreen CBFb-His/RUNX1-biotin binding, biochemical | Potency, µM (titrated, usually from 59.8 µM), without a hit: at the top dose activity, negative = inhibition, most hits filed as inhibitors | 230,000 tested, under 10 active; further: % of control where 0% means no effect
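CBFb-His/RUNX1-biotin, 30 nM each, preincubated 20 min RT; compound 15 min RT; Ni + streptavidin beads 50 ng each, 90 min RT; AlphaScreen read.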
ERG Ets-DNA blk = ERG Ets/DNA interaction inhibition | hit rate 0.028% among 370,000 | fluorescence polarization, His-ERG Ets domain / labelled DNA | Potency, µM (titrated, usually from 76.9 µM), for the others: at the highest dose FP activity, negative = inhibition, usual class: inhibitors | AID 624246 | P11308; active means well fitted inhibition curve with a large enough effect in the polarisation, with a control signal flat; inconclusive means small, poorly fitted or top-dose-only effect, or effect the other way, or a change in a side signal; inactive means no such curve, though single readings can be large or run the other way; the % refers to the polarisation;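 further: polarization taken with two DNA probes labelled with fluorescein and Texas red; potency means the concentration at half of the fitted maximal effect; % of control where 0% means no effect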
Target sequence (P11308 whole entry, looked up, the tested form may be a part): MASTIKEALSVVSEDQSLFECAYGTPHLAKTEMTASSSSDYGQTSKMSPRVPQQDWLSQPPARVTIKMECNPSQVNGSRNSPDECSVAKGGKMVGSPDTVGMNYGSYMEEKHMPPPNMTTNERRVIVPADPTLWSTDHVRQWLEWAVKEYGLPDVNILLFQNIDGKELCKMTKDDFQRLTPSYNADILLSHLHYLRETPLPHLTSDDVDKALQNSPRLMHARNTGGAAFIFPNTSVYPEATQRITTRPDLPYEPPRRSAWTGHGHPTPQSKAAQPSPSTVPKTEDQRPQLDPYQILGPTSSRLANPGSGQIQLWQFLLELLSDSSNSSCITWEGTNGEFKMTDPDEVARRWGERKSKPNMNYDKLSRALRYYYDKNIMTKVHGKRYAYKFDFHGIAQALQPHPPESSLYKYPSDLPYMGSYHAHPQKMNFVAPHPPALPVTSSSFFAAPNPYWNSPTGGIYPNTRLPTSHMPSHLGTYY
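His-tagged ERG Ets domain (1 uM in the protein solution; 300mM KCl, 50mM Tris-HCl, 1mM EDTA, 1mM DTT, pH 7.5) received compound, then a probe mix of 5 nM fluorescein-DNA and 100nM Texas-615-DNA. Fluorescence polarization was read for both dyes.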
RGS12 GoLoco inh = RGS12 GoLoco-Gai1 interaction inhibition; P63096; Gai1:RGS12 GoLoco peptide FP, rhodamine, 10 min; Potency, µM (titrated, usually from 61.6 µM), inactives show at the top dose activity, negative = inhibition, usual class: inhibitors; hit rate 0.44% among 230,000; AID 880; active means well fitted inhibition curve with a large enough effect, not every such curve was filed as active; inactive means no such curve, though single readings can be large or run the other way; further: potency means the concentration at half of the fitted maximal effect; on the % scale 0 is the no-effect control and ±100 the full control effect; nearly all actives have a fitted effect of over 30% in size
Target sequence (P63096 whole entry, looked up): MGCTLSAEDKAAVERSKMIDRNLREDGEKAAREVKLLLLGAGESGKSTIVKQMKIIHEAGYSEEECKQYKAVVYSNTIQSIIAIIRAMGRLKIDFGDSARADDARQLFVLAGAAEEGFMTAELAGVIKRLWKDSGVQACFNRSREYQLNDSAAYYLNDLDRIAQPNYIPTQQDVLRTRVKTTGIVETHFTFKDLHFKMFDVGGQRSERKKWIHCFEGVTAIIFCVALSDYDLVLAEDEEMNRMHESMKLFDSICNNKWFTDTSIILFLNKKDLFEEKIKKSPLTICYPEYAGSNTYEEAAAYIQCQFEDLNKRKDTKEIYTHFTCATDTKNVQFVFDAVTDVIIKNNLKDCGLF
* hit, by the source's call; ? = inconclusive; nt = no result shown; ! = not confirmed by another sample; [ ] = dose if it differs, or a comment. Unless noted, the call rests on the fitted dose curve; in most records, active means well fitted curve in the direction sought with a large enough effect; inconclusive means small, poorly fitted or top-dose-only effect, or another doubt; inactive means no such curve, though single readings can be large; an effect the other way counts as inactive or inconclusive.

SMILES	TexasRed fluor	a7 integrin act	TRb-SRC2 inh	CBFb RUNX1 block	ERG Ets-DNA blk	RGS12 GoLoco inh
O=c1c2ccccc2sn1-c1nccs1	-2%	-71%	3%	-9%	1%	16µM*
NC1=CC(=O)c2cccc3cccc1c23	-2%	nt	0%	-17%	nt	32µM*
CC[n+]1ccccc1/C=C/c1ccc(N(C)C)cc1	4%	-29%	6%	-2%	79%	153%
Cc1ccc(S(=O)(=O)/N=C2/C=C(Sc3ncn[nH]3)C(=O)c3ccccc32)cc1	-16%	-49%	28µM*	-10%	13%	-31%
COc1cccc(-c2nnc3n2N=C(c2ccc(OC)cc2OC)CS3)c1	-1%	nt	-5%	-19%	nt	nt
Cc1cc2cc(CNC(=O)c3cccc([N+](=O)[O-])c3)ccc2n1C	-4%	8%	-1%	5%	-7%	13%
CCn1c(=O)c2sccc2n2c(CCCC(=O)N3CCN(c4ccccc4OC)CC3)nnc12	0%	nt	-6%	nt	-1%	nt
CCCCCCCCCCCCC/C=C/C(O)C(COP(=O)(O)OCCN)NC(=O)CCCCCCCCCCCCCCCCC (configuration not stated)	-3%	nt	-5%	14%	nt	nt
CCN(CC)CCCNC(=O)c1nn(C)c2c1CS(=O)(=O)c1ccccc1-2	?	nt	-1%	nt	1%	nt
O=[N+]([O-])c1ccc(N2CCN(c3ccccc3F)CC2)nc1	nt	5.6µM*	nt	nt	-9%	nt
NNS(=O)(=O)c1ccc(Oc2ccc(S(=O)(=O)NN)cc2)cc1	5%[201 µM]	nt	8%[201 µM]	nt	nt	nt
COC(=O)c1ccc(NS(=O)(=O)c2ccc3[nH]c4c(c3c2)CCCCC4)cc1	?	nt	-7%	nt	-10%	nt
O=C(Nc1cc(Cl)cc2c1[nH]c1cnccc12)c1cccnc1	0%	nt	2%	?	nt	nt
CO[Si](CCCNCCN)(OC)OC	0%[201 µM]	nt	-2%[201 µM]	nt	nt	nt
Cn1c[n+](C)cc1/C=N/O	-4%	7%	5%	-1%	-5%	4µM*
CCCCCC(O)/C=C/C=C\CCCCCCCC(=O)O (configuration not stated)	-1%	nt	-2%	8%	nt	2%
Nc1ncnc2c1c(I)cn2C1OC(CO)C(O)C1O (configuration not stated)	3%	nt	-1%	-1%	nt	25µM*!
CC(=O)Nc1nonc1-c1nc2ccccc2n1CCC(C)C	1%	11µM*	2%	15%	-1%	21%
COc1cccc(CNCCSc2nnnn2C)c1	-7%	-9%[7.66 µM]	-3%	7%	-13%	-17%
Cc1cc(-c2ccc(N=Nc3ccc4c(S(=O)(=O)O)cc(S(=O)(=O)O)c(N)c4c3O)c(C)c2)ccc1N=Nc1ccc2c(S(=O)(=O)O)cc(S(=O)(=O)O)c(N)c2c1O	18µM*[fluorescent]	nt	25µM*	nt	nt	29%
N#CC1(C#N)C(c2ccccc2)OC23CCCCC2C1(C#N)C(=N)O3 (configuration not stated)	?	-21%	45µM*	-17%	?	-126%
CCCCCCCC[Si](Cl)(Cl)Cl	1%[201 µM]	nt	1%[201 µM]	nt	nt	nt
O=C(O)[C@H](C1NCCS1)N1Cc2ccccc2C1 (some centres not stated)	nt	nt	nt	nt	nt	3%[14.2 µM]
Oc1cc2c(cc1O)C1c3ccc(O)c(O)c3OCC1(O)C2 (configuration not stated)	-4%	-31%	1%	-1%	-6%	7.9µM*
COc1ccc(NC(=O)CSc2ccc3c4c(cccc24)C(=O)c2ccccc2-3)cc1	-3%	-4%[7.66 µM]	-1%	1%	5%	19%
SMILES	TexasRed fluor	a7 integrin act	TRb-SRC2 inh	CBFb RUNX1 block	ERG Ets-DNA blk	RGS12 GoLoco inh
NC(=O)c1cc(N)ccc1N1CCCC1	45µM*[fluorescent]	3%	40µM*	-8%	-1%	-4%
CC(=O)Nc1ccc(N=Cc2c(O)c3ccccc3oc2=O)cc1	nt	-22%	nt	nt	16%	nt
Cn1sc(=O)n(Cc2ccccc2)c1=O	2%	nt	0%	9%	nt	nt
C[Si](C)(Cl)[Si](C)(C)Cl	-1%[201 µM]	nt	0%[201 µM]	nt	nt	nt
CCCC1=[N+](CC)CCn2c(C)ccc21	-1%	-59%	8%	6%	nt	13µM*
CCN(CC)C(=O)/C(C#N)=C/c1cc(O)c(O)c([N+](=O)[O-])c1	-5%	nt	5%	nt	nt	2%
Cc1cc(NC(=O)c2ccc(Cl)cc2Cl)no1	nt	1.4µM*	nt	nt	-4%	nt
O=C(O)COc1cccc2c1CCC=C2CCO/N=C(\c1ccccc1)c1cccnc1	-10%	nt	-1%	-1%	nt	nt
O=C(NCc1cccs1)c1ccc([N+](=O)[O-])cc1	0.1µM*[quencher]	0%	?	0%	?	-14%
Cc1cc(N)ccc1-n1c(C)ccc1C	13µM*[fluorescent]	-26%	7.9µM*	?	?	-61%
C[N+](C)(C)CCOC(=O)C1(c2ccccc2)CCCC1	0%	5%	-5%	7%	-6%	7.1µM*
NOCc1ccccc1	-9%	nt	-5%	1%	nt	nt
COc1ccccc1NC(=O)c1sc2ncn(Cc3cccc4ccccc34)c(=O)c2c1C	0.89µM*[quencher]	16%	?	3%	7%	39%
COc1ccc(-c2nc3c(c4c2C[C@H](c2ccccc2)OC4)CN(S(=O)(=O)c2ccc(C#N)cc2)CC3)c(C)c1	-3%[11.2 µM]	nt	-4%[11.2 µM]	-4%[13.1 µM]	nt	-13%[14.2 µM]
O=C(c1ccc(CS(=O)(=O)c2c(Cl)cccc2Cl)o1)N1CCN(c2ccccc2)CC1	6.3µM*[quencher]	nt	-24%	nt	8%	nt
COC1=CC(=O)C(O)=C/C1=C\C=C\c1ccccc1	-6%	nt	-6%	nt	nt	-8%
CCOC(=O)C1=C(CN2CCN(c3ccc(OC)cc3)CC2)NC(=O)NC1c1ccc(Cl)cc1 (configuration not stated)	-1%	nt	-3%	nt	-2%	nt
CC(=O)Nc1ccc(N=Nc2cc(C)ccc2O)cc1	?	nt	28%[201 µM]	nt	nt	nt
COc1ccc(NC(=O)c2c(C)oc3ccc(O)c(CN4CCCCCC4)c23)cc1Cl	794µM*[quencher]	nt	-8%	nt	0%	nt
CCOC(=O)c1cc2n(c1/N=C/N(C)C)-c1ccccc1C2=O	1%	-43%	6%	3%	nt	25µM*
Cc1cc(C)c2oc(C(=O)NCc3ccccc3)cc(=O)c2c1	nt	5%	nt	nt	3%	nt
C/C(N)=C(/C#N)C(=O)COC(=O)c1cc(-c2ccc(Br)cc2)nc2ccccc12	22µM*[quencher]	-23%	-11%[53 µM]	16%	3%	-17%
CC(OC(=O)c1cc(-c2cccnc2)nc2ccccc12)C(=O)Nc1ccc2ccccc2c1 (configuration not stated)	-2%[53 µM]	1.1µM*	-4%[53 µM]	-16%	4%	-5%
